Compounds without any hit were thinned out: in the full panel of roughly 83,000, 20% have a hit.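 Results are percent growth after 48 hours of single-concentration exposure. 100 means growth as in untreated cells, lower positive values show inhibition; negative values down to -100 show cell death.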 A number with no mark means an inactive call. Active and inactive are the calls of the source. Rule for the calls: active = growth percent below 10; inactive = the rest.
Key:
Assay in all cases: NCI-60 one-dose screen, 48 h (100 = growth as untreated, 0 = no growth, -100 = all killed)
Settings in all cases: 10 µM unless noted
HCT-15 colon = tested on: HCT-15 colon
HT29 colon = tested on: HT29 colon
SNB-75 CNS = tested on: SNB-75 CNS
SNB-19 CNS = tested on: SNB-19 CNS
U251 CNS = tested on: U251 CNS
PC-3 prostate = tested on: PC-3 prostate
SK-MEL-5 melanoma = tested on: SK-MEL-5 melanoma
UACC-62 melanoma = tested on: UACC-62 melanoma
LOX IMVI melanoma = tested on: LOX IMVI melanoma
SK-MEL-28 melanoma = tested on: SK-MEL-28 melanoma
SK-MEL-2 melanoma = tested on: SK-MEL-2 melanoma
EKVX NSCLC = tested on: EKVX NSCLC
SN12C renal = tested on: SN12C renal
UO-31 renal = tested on: UO-31 renal
TK-10 renal = tested on: TK-10 renal
ACHN renal = tested on: ACHN renal
CAKI-1 renal = tested on: CAKI-1 renal
A498 renal = tested on: A498 renal
CCRF-CEM leukemia = tested on: CCRF-CEM leukemia
MOLT-4 leukemia = tested on: MOLT-4 leukemia

Row | SMILES | growth (HCT-15 colon) | growth (HT29 colon) | growth (SNB-75 CNS) | growth (SNB-19 CNS) | growth (U251 CNS) | growth (PC-3 prostate) | growth (SK-MEL-5 melanoma) | growth (UACC-62 melanoma) | growth (LOX IMVI melanoma) | growth (SK-MEL-28 melanoma) | growth (SK-MEL-2 melanoma) | growth (EKVX NSCLC) | growth (SN12C renal) | growth (UO-31 renal) | growth (TK-10 renal) | growth (ACHN renal) | growth (CAKI-1 renal) | growth (A498 renal) | growth (CCRF-CEM leukemia) | growth (MOLT-4 leukemia)
1 | O=C(CSc1nc2ccccc2c(=O)n1-c1ccccc1)Nc1cccc(C(=O)/C=C/c2ccccc2)c1 | 76.4% | 96.4% | 75.6% | 85.5% | 71.2% | 90.4% | 99.5% | 88.7% | 86.1% | 102% | 100% | 96.7% | 98.4% | 76% | 107% | 102% | 86% | 98% | 90.3% | 88.6%
2 | Fc1ccc(-c2cc3nc(C(Cl)Cl)nc(-c4ccc(F)cc4)n3n2)cc1 | 8.52% (active) | -6.96% (active) | -11.6% (active) | 1.89% (active) | -39.8% (active) | 16.8% | 76.5% | 44% | 55.7% | -5.14% (active) | 108% | 7.26% (active) | 49.2% | 29.3% | 13.2% | -41.1% (active) | -18.3% (active) | -53.1% (active) | 33.1% | 12.4%
3 | COc1ccc(Cn2cc3c(c2-c2cc(OC)c(OC)c(OC)c2)CCc2c(CN4CCOCC4)noc2-3)cc1 | 15.3% | 11.7% | 18% | 27.1% | 27.9% | 31.9% | 17.3% | 19.1% | 33.5% | 60.7% | 62.4% | 43.4% | 31.6% | 39.5% | 90.1% | 43.4% | 44.6% | -0.0936% (active) | 16.3% | 22.7%
4 | Clc1cccc(/C=N/Nc2nc(N/N=C/c3cccc(Cl)c3Cl)nc(N3CCCCC3)n2)c1Cl | 65.5% | 84.3% | 104% | 95.4% | 52.9% | 70.1% | 94.2% | 89.8% | 68.3% | 97.7% | 114% | 89% | 80.7% | 93.2% | 91.2% | 83.7% | 84.1% | 92.5% | 71.3% | 84.3%
5 | N=c1c2cc(-c3ccccc3)oc2ncn1/N=C/c1ccc(Br)cc1 | 57.9% | 102% | 58% | 74.9% | 45.9% | 75.3% | 97.1% | 90.4% | 45.3% | 77.8% | 104% | 79.4% | 60% | 85.4% | 111% | 19.3% | 88.5% | 80.4% | 68.7% | 85%
6 | CCCSc1nc(Nc2ccc(/C(C)=N\NC(N)=S)cc2)c(C#N)c(-c2ccccc2)n1 | 66% | 60.3% | 141% | 83.1% | 73.1% | 79.9% | 80.2% | 97.1% | 46.1% | 84.6% | 87.9% | 74.4% | 77.9% | 46.9% | 95% | 35.4% | 48.1% | 102% | 69.3% | 52.8%
7 | COc1c(N2CC3CCCNC3C2)c(F)cc2c(=O)c(C(=O)N/N=C/c3ccccc3)cn(C3CC3)c12 (stereo not given) | 76.3% | 72.6% | 88.7% | 101% | 94.7% | 86.9% | 87.8% | 105% | 83.7% | 94.3% | 111% | 94.7% | 91.5% | 86.4% | 99.5% | 105% | 91.9% | 74.9% | 78.2% | 79.3%
8 | NC(N)=Nc1ccc(Nc2cccc(Nc3ccc(Cl)c(C(F)(F)F)c3)c2)cn1 | 68.4% | 29.8% | 45.6% | 4.1% (active) | -43.2% (active) | -24.9% (active) | 34.5% | 24.5% | 13.8% | 40.3% | 53.7% | 43.1% | 13.3% | 82.3% | 98% | 78.1% | 41.6% | 58.8% | 5.61% (active) | 12.8%
